The text below walks through data of PubChem BioAssay AID1508649 (National Center for Advancing Translational Sciences (NCATS), 2021).

The whole screen tested about 43,000 compounds, of which about 830 (1.9%) were called active. Roughly 30% stayed inconclusive and do not appear here. Rule for the calls: active = clear falling dose curves in both reporters; inconclusive = both reporters move, but less clearly or upward; inactive = either reporter flat; the % is the NLuc reporter signal. What follows is part of a selection rich in actives, with near analogues and random picks from the rest. A call without a number means that no potency is given here.
Potency is the fitted concentration of half-maximal effect.

The nature of the assay: Cell-based coincidence reporter assay to measure PMP22 gene transcription in S16 Pmp22-F2sN cells - Primary screen. Particulars: S16 Pmp22-F2sN Schwann cells (luciferase reporters placed in the Pmp22 gene), FLuc/NLuc coincidence luminescence, 24 h; series mostly up to 57.5 µM. The text has this: Assay Provider: Jim Inglese Ph.D. National Center for Advancing Translational Science, National Institutes of Health, Rockville, MD CMT is a heterogeneous group of neurological disorders that affect approximately 1 in 2,500 people. In particular, the most common form of CMT, CMT1A is genetically linked to the duplication of the PMP22 gene which leads to Schwann cell overexpression, thus manifesting itself as a typical case of dose-sensitive diseases. To identify small molecule compounds that can mediate the expression of PMP22 we developed a phenotypic assay screening strategy by utilizing genome editing techniques to construct Schwann cell lines containing novel reporter technology to monitor the transcriptional or translational regulation of PMP22. For high sensitivity we use a bioluminescent reporter system embedded in the 3' UTR of the PMP22 gene (S16(c9) Pmp22-F2sN) to identify compounds that inhibit gene expression. […] We can further discriminate the effect of all transcriptionally active molecules on PMP22 translation or stability with an assay that incorporates a short NLuc peptide (HiBiT) at the C-terminus of expressed PMP22 (S16(f8) PMP22-HiBiT) allowing alpha complementation and luminescence detection of membrane-associated PMP22 protein. These assays were screened against the NCATS Sytravon Library Collection. Miniaturization of these assays to 1536-well plate format for quantitative high throughput screening (qHTS) yielded rich data sets immediately from the qHTS assay (S16(c9) Pmp22-F2sN), when compared with data from a cell viability assay (Cell TiterGlo) to identify compounds that decreased the output signals through cellular toxicity to streamline the selection process of actives for subsequent characterization using the HiBiT assay (S16(f8) PMP22-HiBiT).
Cell-based coincidence reporter assay to measure PMP22 gene transcription in S16 Pmp22-F2sN cells PROTOCOL TABLE (format as described by Inglese J, Shamu CE and Guy RK. 2007) SEQUENCE No. (e.g., 1, 2, 3, etc.); […] (e.g., Cells, Incubation, Reagent, etc.); VALUE and DESCRIPTION. 1. Cells. Add 500-1,000 cells in 4 uL in growth media (DMEM High Glucose, No Phenol Red media + 10% heat-inactivated FBS + 1% Pen/Strep supplemented media) per well into Greiner 1536-well white/solid bottom high base, TC-treated plates. 2. Compounds. Library compounds and controls added at 23nL per well, transferred by Pin Tool. 3. Incubation. Incubate plates at 37C, 5% CO2, 95% RH for 24 h. 4. Reagent. Add 3.5uL Nano-Glo Dual-Luciferase Reporter Assay System reagent 1: Lysis and FLuc reagent per well of Greiner 1536-well plates. 5. Incubation. Incubate plates at room temperature for 10 min., protect from light. 6. Detector. FLuc luminescence measured using CCD-based camera (Viewlux). 7. Reagent. Add 3.5uL Nano-Glo Dual-Luciferase Reporter Assay System reagent 2: Stop&Glo reagent per well of Greiner 1536-well plates. 8. Incubation. Incubate plates at room temperature for 10 min., protect from light. 9. Detector. NLuc luminescence measured using CCD-based camera (Viewlux). NOTES (numbers refer to Sequence numbers above; values are from representative experiments) 6. Luminescence Read #1 (FLuc): Clear filter; Exposure = 10 sec, Gain = High, Speed = Slow, Binning = 2X 9. Luminescence Read #2 (NLuc): Clear filter; Exposure = 1 sec, Gain = High, Speed = Slow, Binning = 2X REFERENCES: 1. Inglese J, Shamu CE and Guy RK, Reporting data from high throughput screening of small molecule libraries, Nature Chemical Biology, 2007, 3(8): 438-441. doi.org/10.1038/nchembio0807-438 2. Yasgar A, Shinn P, Jadhav A, Auld DS, Michael S, Zheng W, Austin CP, Inglese J and Simeonov A, Compound Management for Quantitative High-Throughput Screening. J. Assoc. Lab. Auto., 2008, 13: 79-89. doi: 10.1016/j.jala.2007.12.004
In general terms: A reporter such as luciferase makes a cellular process visible.
As to `Cc1cc(C)cc(NC(=O)Cc2csc(C)n2)c1`, the Potency entry is “inactive”. As for `CCOC(=O)c1ccc(NC(=O)CSc2nc3c([nH]c4ccccc43)c(=O)n2C)cc1`, the Potency was 14.1 µM (active).

`COc1ccc(N2CCN(Cc3nc4c(c(=O)[nH]c(=O)n4C)n3Cc3ccc(Cl)cc3)CC2)cc1`: the Potency entry was “inactive”. Under `Cn1nnnc1SCCCNCc1ccc(Cl)cc1` stands “inactive”; under `CCc1cnc2c(c1SCC(=O)N1CCC(C)CC1)c(=O)n(C)c(=O)n2C`, “inactive”; under `O=C(CN1C(=O)CCn2nc(-c3ccccc3)cc21)NCc1ccccc1`, “inactive”. The value for `CC1=C(C(=O)OCc2ccc(C)cc2)C(c2ccccc2Cl)CC(=O)N1` (centres undefined) was “inactive”. For the compound `CCOC(=O)c1cc(OC(=O)c2ccccc2Cl)n(-c2ccccc2)n1`, the Potency result was “inactive”. The value for `CCCn1c(=N)c(C(=O)NCc2ccccc2)cc2c(=O)n3cccc(C)c3nc21` was 2.24 µM (active); that for `CC(=O)Nc1cc(C(=O)NCc2ccc(F)cc2)ccc1Sc1ccc(F)cc1` was “inactive”. Under `COc1ccc(N2CC(C(=O)NCCS(=O)(=O)N3CCN(c4ccccc4)CC3)CC2=O)cc1` (centres undefined) stands “inactive”; under `NC(=O)CSc1nc2c(oc3ccccc32)c(=O)n1Cc1ccccc1`, “inactive”. Take `CCc1ccccc1NC(=O)Cc1cn(C)c2ccccc12`: the Potency result is “inactive”. The value for `Cc1ccc(F)cc1NC(=O)CCSc1nc(-c2ccco2)cc(C(F)(F)F)n1` was “inactive”; that for `Cc1ccc(NC(=O)Cn2cnc3nc4c(cc3c2=O)CCCC4)cc1Cl` was “inactive”; that for `Cc1cccc(-n2c(SCC(N)=O)nc3c(oc4ccccc43)c2=O)c1` was “inactive”. Turning to `Cc1cc(C)nc(NS(=O)(=O)c2ccc(NC(=O)c3cc(=O)c4ccc(C)c(C)c4o3)cc2)n1`, the Potency result was “inactive”. Under `CCOC(=O)c1c(C)[nH]c(CCC(=O)NCCCN2CCN(c3cc(C)ccc3C)CC2)c1C` stands 12.1 µM (active); under `COc1cc(OC)cc(-c2nc3nc(C)c(CCC(=O)Nc4ccc(C)cc4)c(C)n3n2)c1`, “inactive”; under `COc1cc(NC(=O)c2nc3ccccc3nc2C)cc(OC)c1OC`, “inactive”. Regarding `O=C(Cc1ccccc1)Nc1sc2c(c1C(=O)Nc1ccc(Br)cc1)CCC2`, the Potency result was “inactive”. The value for `CCc1ccc(NC(=O)CSc2nc3c([nH]c4ccccc43)c(=O)n2-c2cccc(OC)c2)cc1` was “inactive”; that for `Cc1ccc(C(=O)N2c3ncnn3C3(CCCCC3)[C@@H]3CCCC[C@@H]32)cc1` was “inactive”. The value for `COc1cccc(N2CCN(S(=O)(=O)c3ccc4c(c3)CCCN4C(C)=O)CC2)c1` was “inactive”; that for `Cc1nnc(N2CCCC(C(=O)NCCN(C)C)C2)c2nn(-c3ccccc3)c(C)c12` (centres undefined) was “inactive”. Turning to `CCOC(=O)c1ccc(N2C(=O)c3n[nH]c(C)c3C2c2ccc(O)c(OC)c2)cc1` (centres undefined), the Potency is 7.51 µM (active). The value for `CCCCOc1ccc(CN2C(=O)C(=O)c3cc(Br)cc(C)c32)cc1OC` was 4.5 µM (active); that for `COc1ccc(C(=O)COC(=O)CCCC(=O)Nc2cc(C(F)(F)F)ccc2Cl)cc1` was “inactive”; that for `COc1cccc(C(=O)Nc2ccc3nc4n(c(=O)c3c2)CCCCC4)c1` was “inactive”. Take `CCCn1c2ccccc2c2cnn(CC(=O)NCC3CCN(Cc4ccc(C)cc4)CC3)c(=O)c21`: the Potency was 18.9 µM (active). Turning to `CCc1ccc(NC(=O)CN2CCSc3ccc(S(=O)(=O)N4CCCC4)cc32)cc1`, the Potency is 17 µM (active).

For `COc1ccc(-c2onc(C)c2C)cc1S(=O)(=O)NCC1CCN(Cc2cccc(F)c2)CC1`, the Potency is 14.1 µM (active).

Regarding `CC(C)S(=O)(=O)c1oc(-c2ccc(F)cc2)nc1S(=O)(=O)c1ccc(F)cc1`, the Potency was 2.05 µM (active). As for `COc1cc(C)ccc1OCCSc1nc2ccc(NC(=O)c3ccc(C)cc3)cc2s1`, the Potency result was “inactive”. The value for `O=C(CCCn1c(=O)c2cccn2c2cccnc21)NCc1ccc(F)cc1` was 17.9 µM (active); that for `CCOC(=O)c1c(NC(=O)c2cc(CC)on2)sc(C(C)=O)c1C` was “inactive”. Under `COc1ccccc1CCNC(=O)c1cccn1-c1nnc(N2CCCCC2)s1` stands “inactive”; under `CC1=C(C(=O)OCc2ccc(C)cc2)C(c2c(Cl)cccc2Cl)CC(=O)N1` (centres undefined), “inactive”; under `CCc1ccc(C2CC(=O)c3c([nH]c(C(=O)OCc4ccc(C)cc4)c3C)C2)cc1` (centres undefined), 10 µM (active). The value for `Cc1cccc(Nc2nc(C)nc(N)c2S(=O)(=O)c2ccccc2)c1` was “inactive”; that for `CC(=O)N1CCCc2cc(S(=O)(=O)N3CCCC(C(=O)NCc4ccc(Cl)cc4)C3)ccc21` (centres undefined) was “inactive”; that for `CCC(=O)N1CCc2cc(Br)cc(S(=O)(=O)CCC(=O)N3CCN(c4ccc(F)cc4)CC3)c21` was “inactive”. Take `O=C(CCc1nc(CN2CCN(S(=O)(=O)c3ccc(F)cc3)CC2)no1)N1CCCCC1`: the Potency entry was “inactive”. Under `Cc1ccc(NC(=O)CN2c3ccccc3S(=O)(=O)c3ccccc32)cc1F` stands “inactive”; under `COC(=O)c1cc2occc2n1Cc1nc(-c2ccc(C)cc2)oc1C`, “inactive”.

For `CCC(=O)N1CCc2cc(S(=O)(=O)NC(CC(C)C)C(=O)NCCc3cccc(C)c3)ccc21` (centres undefined), the Potency result was “inactive”. The value for `O=C(NCCc1ccccc1)c1ccc2c(c1)N(Cc1ccc(F)cc1)C(=O)c1ccccc1S2(=O)=O` was “inactive”; that for `O=c1cc(COc2cccc(C(F)(F)F)c2)nc2sc3c(n12)CCCC3` was “inactive”; that for `Cc1cccc(NC(=O)Cn2cc(S(=O)(=O)Cc3ccccc3Cl)c3ccccc32)c1` was “inactive”. The value for `CCn1cc(C(=O)NCc2ccc(C)cc2)c(=O)c2cc(S(=O)(=O)N3CCc4ccccc4C3)ccc21` was “inactive”; that for `O=C(CC1Oc2ccccc2NC1=O)NCc1ccc(F)cc1` (centres undefined) was “inactive”; that for `Cc1ccccc1C(=O)Nc1sc2c(c1C(=O)N1CCC(C)CC1)CCCC2` was “inactive”.

For the compound `Cc1ccc(NC(=O)C2CCCN2S(=O)(=O)c2cccc3cccnc23)c(C)c1` (centres undefined), the Potency result was “inactive”.

For the compound `COc1ccccc1-c1cc(C(F)(F)F)nc(S(=O)(=O)CCCC(=O)Nc2cc(C)ccc2O)n1`, the Potency entry is “inactive”. Regarding `Cc1ccc(Nc2nc3ccccc3nc2-n2nc(C)cc2C)c(Cl)c1`, the Potency entry was “inactive”. As for `CCc1ccc(NC(=O)c2cc(S(=O)(=O)N3CCCC(C)C3)cn2C)cc1` (centres undefined), the Potency entry is “inactive”.

On to `O=C(CSc1nc(=O)n(Cc2cccnc2)c2c1CCC2)Nc1ccc(F)cc1F`, for which the Potency entry was “inactive”.

Take `CCOC(=O)c1sc(NC(=O)/C=C/c2ccc(C(C)C)cc2)c(C(=O)OCC)c1C`: the Potency result was “inactive”. For `COc1ccccc1Nc1c2c(nc3ccc(NC(=O)/C=C/c4cc(OC)c(OC)c(OC)c4)cc13)CCCC2`, the Potency was 6.04 µM (active). With `Cc1ccccc1CSc1nc2c([nH]c3ccccc32)c(=O)n1C`, the Potency entry was “inactive”. In the case of `COc1ccc(-c2nn3c(=O)cc(CN4CCN(C(=O)c5ccc(OC)c(OC)c5)CC4)nc3s2)cc1`, the Potency entry is “inactive”. The value for `CCc1ccccc1NC(=O)N1CCN(C(=O)c2nsc3ccccc23)CC1` was “inactive”; that for `COc1ccc(-c2nn3c(-c4ccc(OC)cc4)nnc3c3ccccc23)cc1` was “inactive”. Turning to `COc1cccc(NC(=O)N2CCN(C(=O)c3nsc4ccccc34)CC2)c1`, the Potency entry is “inactive”.
